Results filed as inconclusive are left out. Calls of active or inactive are those of the source. Unless noted, calls come from the whole dose curve.
Tests used:
[1] = qHTS assay to identify small molecule agonists of the NFkB signaling pathway - cell viability counter screen (AID 1159515); note: series mostly up to about 61 µM; nearly all actives have a fitted effect of over 55% in size
In short: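 Multiplexed viability readout: after the 5 hr compound exposure and 1.5 hr FRET substrate step, CellTiter-Glo reagent went into the same NFkB-bla ME-180 wells; ATP luminescence was measured after 30 min at room temperature.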

[2] = qHTS assay to identify small molecule agonists of the endoplasmic reticulum stress response signaling pathway (AID 1159516; active = well fitted activation curve with a large enough effect in the signal ratio in the repeat runs, not every such curve was filed as active; the % refers to the signal ratio)
In short: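 Tox21 10K library screened in quantitative HTS format on ESRE-bla HeLa cells, a beta-lactamase reporter under ER stress response element control; 5 hr treatment, FRET read.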

[3] = qHTS assay to identify small molecule agonists of the endoplasmic reticulum stress response signaling pathway - cell viability counter screen (AID 1159517); note: series mostly up to about 61 µM; nearly all actives have a fitted effect of over 50% in size
In short: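 HeLa cells carrying an ESRE-driven beta-lactamase reporter receive compound for 5 hr at 37 C. Cell viability is then gauged with CellTiter-Glo by luminescence, 30 min at room temperature.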

[4] = qHTS assay to identify small molecule antagonists of the retinoid-related orphan receptor gamma (ROR-gamma) signaling pathway - cell viability counter screen (AID 1159520; active = well fitted curve in the direction sought with a large enough effect in the repeat runs; an effect the other way counts as inactive or inconclusive; note: nearly all actives have a fitted effect of over 50% in size)
In short: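 Cytotoxicity was read from cellular ATP (CellTiter-Glo luminescence) after 16 hr at 37 C with 1 uM doxycycline induction. The inducer was added 2 hr after compound transfer to Tet-on ROR gamma CHO cells.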

[5] = target: Nuclear receptor ROR-gamma (Homo sapiens) (UniProt P51449); test: qHTS assay to identify small molecule antagonists of the retinoid-related orphan receptor gamma (ROR-gamma) signaling pathway (AID 1159521; active = well fitted curve in the direction sought with a large enough effect in the repeat runs; an effect the other way counts as inactive or inconclusive;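 note: CHO cells with doxycycline inducible ROR-gamma driving an RORE luciferase reporter; top concentration of the series differs between compounds; nearly all actives have a fitted effect of over 50% in size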)
In short: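 Readout: ONE-Glo luciferase luminescence, 30 min at room temperature. System: Tet-on RORγ CHO, RORE-LUC. Sequence: compound 2 h, doxycycline 1 uM final, 16 h at 37 C.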

[6] = qHTS assay to identify small molecule agonists of the AP-1 signaling pathway - cell viability counter screen (AID 1159525); note: nearly all actives have a fitted effect of over 55% in size
In short: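 Luminescent ATP readout (Cell Titer Glo, 30 min RT), normalised to DMSO and tetra n-octyl ammonium bromide controls. Cells were ME-180 AP-1-bla in 0.5% dialyzed FBS Opti-MEM, with a 5 h, 37 °C compound exposure.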

[7] = qHTS assay to identify small molecule agonists of the AP-1 signaling pathway (AID 1159526)
[8] = qHTS assay to identify small molecule agonists of the RXR signaling pathway - cell viability counter screen (AID 1159529; active = well fitted curve in the direction sought with a large enough effect in the repeat runs; an effect the other way counts as inactive or inconclusive; note: series mostly up to about 77 µM; nearly all actives have a fitted effect of over 50% in size)
In short: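 Tox21 10K compounds were tested for cytotoxicity against GeneBLAzer RXR-alpha HEK 293T cells grown in 2% charcoal-stripped FBS. Exposure lasted 16 hr at 37 C, 5% CO2; viability read by CellTiter-Glo luminescence.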

[9] = qHTS assay to identify small molecule antagonists of the vitamin D receptor (VDR) signaling pathway - cell viability counter screen (AID 743225; active = well fitted curve in the direction sought with a large enough effect in the repeat runs; an effect the other way counts as inactive or inconclusive; note: nearly all actives have a fitted effect of over 50% in size)
In short: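 Cytotoxicity toward the VDR-bla HEK 293T line was scored by ATP-based CellTiter-Glo luminescence, read in the wells already used for the beta-lactamase readout after 16 h compound treatment under 3 nM 1-alpha,25-dihydroxyvitamin D3 stimulation.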

[10] = target: Retinoic acid receptor RXR-alpha (Homo sapiens) (UniProt P19793); test: qHTS assay to identify small molecule agonists of the RXR signaling pathway (AID 1159527); note: nearly all actives have a fitted effect of over 35% in size; note: potency is the fitted concentration of half-maximal effect
Chain of Retinoic acid receptor RXR-alpha (Homo sapiens) (P19793 whole entry, looked up): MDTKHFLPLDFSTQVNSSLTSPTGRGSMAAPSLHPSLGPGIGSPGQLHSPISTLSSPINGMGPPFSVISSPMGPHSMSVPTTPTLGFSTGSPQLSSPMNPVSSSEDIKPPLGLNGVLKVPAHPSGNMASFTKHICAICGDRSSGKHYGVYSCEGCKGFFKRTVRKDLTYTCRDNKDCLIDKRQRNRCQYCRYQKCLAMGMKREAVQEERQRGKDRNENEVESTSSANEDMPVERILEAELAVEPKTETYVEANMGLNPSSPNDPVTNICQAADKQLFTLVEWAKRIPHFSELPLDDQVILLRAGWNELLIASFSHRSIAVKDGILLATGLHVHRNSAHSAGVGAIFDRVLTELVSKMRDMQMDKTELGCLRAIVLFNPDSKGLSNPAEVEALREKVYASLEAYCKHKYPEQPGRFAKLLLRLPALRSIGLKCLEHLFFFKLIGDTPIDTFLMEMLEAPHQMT
In short: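 Reporter activation is measured as beta-lactamase activity via FRET substrate cleavage (emission 460/530 nm) in HEK 293T cells expressing an RXR-alpha-driven bla construct, following 16 hr compound exposure at 37 C.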

Measured: Potency

CCN1C=CN(C)C1C (centres undefined)
not listed: [9] | [10]
inactive: all other assays above

COc1cc(-c2ccc(=O)[nH]n2)ccc1OC(F)F
not listed: [6]
inactive: all other assays above

CCOC(=O)COC(=O)c1ccccc1C(=O)OCC
not listed: [5]
inactive: all other assays above

O=[N+]([O-])c1ccc(/C=N\O)o1
not listed: [10]
inactive: all other assays above

CC(C)(C)c1ccc(-c2ccc(C(C)(C)C)cc2)cc1
not listed: [6] | [8] | [10]
inactive: all other assays above

COc1ccc2cc1Oc1cc3c(cc1OC)CC[N+](C)(C)[C@H]3Cc1ccc(cc1)Oc1c(OC)c(OC)cc3c1[C@@H](C2)[N+](C)(C)CC3
not listed: [5]
inactive: all other assays above

CCOC(=O)COc1cc(-n2ncc(C(F)(F)F)c(C)c2=O)c(F)cc1Cl
not listed: [9] | [10]
inactive: all other assays above

Nc1ccncc1N
not listed: [10]
inactive: all other assays above

N[C@H](C(=O)O)[C@@H](O)c1ccc(O)c(O)c1
not listed: [6] | [10]
inactive: all other assays above

CC(=O)c1cnccn1
not listed: [6]
inactive: all other assays above

O=CN(CCO)CCO
not listed: [5] | [9]
inactive: all other assays above

CNCCO
not listed: [5]
inactive: all other assays above

CCN[C@H]1C[C@H](C)S(=O)(=O)c2sc(S(N)(=O)=O)cc21
not listed: [6]
inactive: all other assays above

NCCCC(N)(C(=O)O)C(F)F (centres undefined)
not listed: [6]
inactive: all other assays above

CCCCCCCC1CCCC1=O (centres undefined)
not listed: [6]
inactive: all other assays above

NC(=O)NC1N=C([O][Al])NC1=O (centres undefined)
not listed: [9] | [10]
inactive: all other assays above

c1ccc2sc(SN3CCOCC3)nc2c1
not listed: [6] | [10]
inactive: all other assays above

OCCc1ccccn1
not listed: [6] | [9]
inactive: all other assays above

CC(C)C1CCC(O)CC1 (centres undefined)
not listed: [6]
inactive: all other assays above

CC(C)CCCO
not listed: [6] | [10]
inactive: all other assays above

Cc1ccc(C(=O)c2ccccc2)cc1
not listed: [6] | [10]
inactive: all other assays above

CC1=NS(=O)(=O)c2cc(Cl)ccc2N1
not listed: [5]
inactive: all other assays above

CC1=CC(=O)[C@H]2C[C@@H]1C2(C)C
not listed: [10]
inactive: all other assays above

CC1=NN(c2cc(S(=O)(=O)O)ccc2Cl)C(=O)C1N=Nc1ccccc1 (centres undefined)
not listed: [5]
inactive: all other assays above

C[C@H]1[C@H](NC(=O)/C(=N/OC(C)(C)C(=O)O)c2csc(N)n2)C(=O)N1S(=O)(=O)O (stereo in doubt)
not listed: [9] | [10]
inactive: all other assays above

CN1[C@@H]2CC[C@H]1CC(OC(=O)C(O)c1ccccc1)C2 (some centres undefined)
not listed: [5] | [9]
inactive: all other assays above

[Ca+2]
not listed: [9] | [10]
inactive: all other assays above

COc1c(N2CCNC(C)C2)c(F)cc2c(=O)c(C(=O)O)cn(C3CC3)c12 (centres undefined)
not listed: [10]
inactive: all other assays above

CCNS(=O)(=O)c1ccc(C)cc1
not listed: [6]
inactive: all other assays above

CC[N+](C)(CC)CCOC(=O)C1c2ccccc2Oc2ccccc21
not listed: [6] | [9]
inactive: all other assays above

NO
active: [10] 44.5 µM
not listed: [6]
inactive: all other assays above

CC(C)[C@H]1CC[C@@H](C)CC1=O
not listed: [10]
inactive: all other assays above

O=C(c1ccccc1O)c1ccccc1O
not listed: [6] | [10]
inactive: all other assays above

CN(C)CCN(C)CCN(C)C
not listed: [9] | [10]
inactive: all other assays above

CC(=O)NC(=O)c1ccccc1O
not listed: [4] | [6]
inactive: all other assays above

O=C1c2ccccc2C(=O)c2cc(O)ccc21
not listed: [4] | [5] | [9]
inactive: all other assays above

NCCCC[C@H](N[C@@H](CCc1ccccc1)C(=O)O)C(=O)N1CCC[C@H]1C(=O)O
not listed: [4] | [10]
inactive: all other assays above

CO[Si](C)(OC)c1ccccc1
not listed: [4] | [8] | [10]
inactive: all other assays above

O=S(=O)(O)c1cccc2ccccc12
not listed: [4] | [8]
inactive: all other assays above

CC1(C)[C@@H]2CC[C@@]1(C)[C@H](O)C2
not listed: [4] | [6] | [8]
inactive: all other assays above

Reference: PubChem BioAssay (Tox21)
